Laboratory results from PubChem BioAssay AID624330 (Southern Research Specialized Biocontainment Screening …, 2012).
Among all 340,000 compounds or so, about 2,100 (0.62%) were called active.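 The calls were made as follows: active = first-screen hits whose inhibition reached a set limit at any dose in the follow-up dose series; inconclusive = inhibition above the set first-screen limit but never retested; inactive = the rest.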 The list is a sample of the results. Potency and affinity values are given separately.

Biological target: Rac GTPase-activating protein 1 (Homo sapiens) (UniProt Q9H0H5)
Experiment: MgcRacGAP GTPase-activating activity inhibitors, confirmation, biochemical, ADP Hunter fluorescence, primary and confirmatory (AID 624330);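 also: fluorescence reports GDP produced by GAP-driven GTP hydrolysis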
Settings: MgcRacGAP-stimulated Rac1 GTP hydrolysis, at 30 µM, stronger effect = higher value, GST-tagged Rac1 F28L mutant substrate

Sequence of Rac GTPase-activating protein 1 (Homo sapiens) (Q9H0H5 whole entry, looked up): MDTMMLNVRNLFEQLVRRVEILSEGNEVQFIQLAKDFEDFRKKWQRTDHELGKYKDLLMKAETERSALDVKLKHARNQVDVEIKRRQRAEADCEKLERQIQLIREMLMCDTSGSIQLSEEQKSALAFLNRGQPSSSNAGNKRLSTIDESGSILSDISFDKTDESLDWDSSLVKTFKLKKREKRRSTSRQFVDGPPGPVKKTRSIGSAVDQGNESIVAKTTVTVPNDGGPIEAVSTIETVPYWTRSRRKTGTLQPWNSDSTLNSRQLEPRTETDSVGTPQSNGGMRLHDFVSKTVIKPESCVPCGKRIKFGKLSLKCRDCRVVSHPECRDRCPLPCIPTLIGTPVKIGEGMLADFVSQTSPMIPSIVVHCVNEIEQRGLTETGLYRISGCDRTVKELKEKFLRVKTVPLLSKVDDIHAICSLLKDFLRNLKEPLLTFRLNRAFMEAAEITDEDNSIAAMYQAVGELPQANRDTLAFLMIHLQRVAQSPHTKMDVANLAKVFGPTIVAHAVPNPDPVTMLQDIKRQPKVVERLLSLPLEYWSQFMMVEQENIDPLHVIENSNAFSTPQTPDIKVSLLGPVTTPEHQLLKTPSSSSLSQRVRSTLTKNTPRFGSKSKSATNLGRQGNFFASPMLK

inhibition, inactive:
Cc1ccccc1NC(=O)/C(C#N)=C\c1cccnc1 16.7%, COc1ccccc1NC(=O)/C(C#N)=C/c1cccnc1 4.24%, CCCOc1ncnc2c1[nH]c1ccc(OC)cc12 5.1%, Cc1cc(O)ccc1NC(=S)NC(=O)c1cncc(Br)c1 11%, CC(C)CCNC(=O)c1cccc(C(=O)NCCC(C)C)c1 9.34%, COc1cc(/C=N/N=C(\N)c2nonc2N)cc(OC)c1O 19.5%, COc1ccc(/C=N/N=C(\N)c2nonc2N)cc1OC 0.88%, C(=N\N=C\c1ccccc1)/c1ccccc1 5.71%, COc1ccc(/C=N/N=C(\N)c2nonc2N)cc1 6.95%, Cc1ccc(/C=N/N=C/c2ccc(C)cc2)cc1 4.21%, N/C(=N\N=C\c1cccc(O)c1)c1nonc1N 7.37%, COc1ccc(C(=O)NN=C2CCCC2)cc1OC -4.29%, CC(C)NC(=O)N(C)C[C@H]1Oc2ccc(NC(=O)Cc3ccccc3)cc2C(=O)N([C@H](C)CO)C[C@@H]1C -4.37%, O=C(Nc1ccc(Cl)c(Cl)c1)N1N=CCC1c1ccccc1 (centres undefined) 0.69%, COc1ccc(-c2cc(C(F)F)n3ncc(C(=O)Nc4c(C)n(C)n(-c5ccccc5)c4=O)c3n2)cc1 5.73%, COc1ccccc1NS(=O)(=O)c1cc(NC(=S)NCCN2CCOCC2)ccc1N1CCOCC1 21.5%, Cc1ccc(S(=O)(=O)N2CCCCC2)cc1NC(=O)C1=NN(c2ccccc2)C(=O)CC1 4.16%, Fc1ccc(OCc2nc3ccccc3s2)cc1 3.88%, c1ccc(OCc2nc3ccccc3s2)cc1 7.47%, O=c1oc2ccccc2c(O)c1Sc1c(O)c2ccccc2oc1=O 16.1%, COc1cc(C(=O)NCCCCc2ccccc2)cc(OC)c1OC 5.47%, COc1ncnc2c1ncn2CCCNCc1ccccn1 12.9%, COC(=O)C(NC(C)=O)(Nc1sc2c(c1C(N)=O)CCCC2)C(F)(F)F (centres undefined) 4.3%, COc1ccc(CNc2ncc(-c3ccccc3)n2C)c2ccccc12 23.6%, COc1ccc(CNc2ncc(-c3cccc([N+](=O)[O-])c3)n2C)c(OC)c1OC 28.9%, COc1ccccc1CNc1ncc(-c2ccc(F)cc2)n1C 28.3%, Cn1c(-c2ccc(F)cc2)cnc1NCc1ccc(F)cc1F 29.6%, Cn1c(-c2ccc(F)cc2)cnc1NCc1ccccc1F 25.9%, Cc1ccc(CNc2nc3ccccc3n2C)o1 8.19%, COc1ccc(CNc2ncc(-c3ccc(Cl)cc3)n2C)c(OC)c1OC 16.9%, Cn1c(-c2ccccc2)cnc1NCc1cc(Cl)ccc1O 31.7%, COc1ccc(CNC(=O)c2ccc(Cn3nc(C)c([N+](=O)[O-])c3C)o2)cc1 5.77%, Cc1cc(C)c(SSc2nnnn2-c2ccccc2)c(C)c1 27.2%, CC1CN(C(=O)CCNC(=O)c2ccccc2Cl)CC(C)O1 (centres undefined) 4.76%, COC(=O)[C@H](C(C)C)N(Cc1ccccc1)S(=O)(=O)CCN1CCN(c2ccccc2)CC1 3.71%, Cc1c(Br)c([N+](=O)[O-])nn1CC(=O)Nc1nccs1 -2.73%, COc1ccc(S(=O)(=O)NC(CC(=O)NC2CCCC2)c2ccco2)cc1 (centres undefined) 5.91%, O=C(C1CCN(S(=O)(=O)c2cccc3nsnc23)CC1)N1CCc2ccccc2C1 -5.35%, Cn1c(-c2ccc(F)cc2)cnc1NCc1ccc(C#N)cc1 24.6%, Cn1c(-c2ccc(F)cc2)cnc1NCc1ccccc1 25.3%, COc1ccc(N2C(=O)C3CC(C)=C(C)CC3C2=O)c(OC)c1 (centres undefined) 0.34%, COc1cc(N2C(=O)C=CC2=O)c(OC)cc1Cl -11.4%, O=C(c1ccccc1)c1ccccc1N1C(=O)C=CC1=O 17.1%, O=C1C=CC(=O)N1c1ccccn1 7.4%, CCCc1cc(=O)[nH]c(SCC(=O)Nc2ccc(C)c(S(=O)(=O)N3CCCCC3)c2)n1 6.98%, COc1cccc(OC)c1C(=O)N1CCN(c2ccccn2)CC1 6.84%, COC(=O)c1c(NC(=O)c2cccnc2)sc(C(=O)N(C)C)c1C 4.99%, COc1ccc(-c2nc(N)ncc2-c2ccccc2OC)c(O)c1 5.57%, COc1ccc(-c2cc3cc(OC)c(OC)cc3c(C)n2)cc1 6.65%, COc1ccc(-c2cc3cc(OC)c(OC)cc3c(C)n2)cc1C 6.32%, COc1ccc(-c2cc(-c3ccccc3O)[nH]n2)cc1OC 13.3%, COc1ccc(-c2cncnc2-c2ccc(OC)cc2O)cc1 2.33%, COc1ccc(-c2cc(-c3ccc(OC)c(OC)c3)n[nH]2)c(O)c1 8.89%, COc1ccccc1-c1c(-c2ccc(O)cc2O)n[nH]c1C(F)(F)F 13.8%, COc1ccc(-c2c(-c3ccc(O)cc3O)n[nH]c2C(F)(F)F)cc1 9.47%, COc1ccc(CNC(=O)C2CCCN(c3nn4c(=O)cc(C)nc4s3)C2)cc1 (centres undefined) 12.2%, CC1C2Cn3c(nc4ccccc43)C1N(C(C)C)O2 (centres undefined) 10.4%, Nc1ccc(C(=O)O)cc1S(=O)(=O)O 14.3%, CCOC(=O)c1cnc2c(Cl)c(Cl)ccc2c1NCCN1CCOCC1 8.14%, O=C(NC(=S)Nc1ccccc1Br)C1CCCCC1 13%, CCCN(CC(=O)Nc1ccccc1C)C(=O)C1CCN(S(=O)(=O)c2ccc3c(c2)OCCO3)CC1 4.31%, O=C(CCc1ccccc1)n1nc(-c2ccccc2)nc1NCc1ccco1 7.46%, COc1ccc(-c2nc(CCl)cs2)cc1OC 1.88%, COc1ccc(-c2nc(C(=O)O)cs2)cc1OC -2.83%
